Results taken from PubChem BioAssay (NCATS).
Records with an inconclusive call do not appear. A number with no mark means an inactive call. Calls of active or inactive are those of the source. The call rests on the fitted dose curve; in most records, active means well fitted cell-killing curve with a large enough effect; inconclusive means small, poorly fitted or top-dose-only effect; inactive means flat fitted curve, though single readings scatter.

assay: qHTS of pediatric cancer cell lines to identify multiple opportunities for drug repurposing: Confirmatory screen for A673 cells (AID 1347110); details: A673 Ewing sarcoma cell viability; series mostly up to 45.9 µM; activity change, negative = cytotoxicity: at the top concentration;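 further: cells exposed to compound for 48 h before the viability read; nearly all actives have a fitted effect of over 65% in size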
Excerpt: Drug repurposing or repositioning has been offered as a strategy for drug development in oncology programs. This approach has special potential for childhood cancers and other rare or orphan diseases, where the expected return on new drug development has been a disincentive to pharmaceuticals.
In this project we exploit the poly-pharmacology of drugs to discover new indications via phenotypic screening of a panel of 19 well-characterized cell lines derived from solid tumors seen in children and adolescents. The goal is to identify approved drugs with previously unrecognized anticancer properties that has the potential to reveal new mechanisms and biological processes involved in carcinogenesis or drug resistance. We employed a titration-based paradigm (quantitative high-throughput screening or qHTS), where all compounds were tested at multiple concentrations for their effect on cell viability. Concentration-response curves (CRCs) were derived directly from the primary screen, and both potency and efficacy values were used to identify compounds with robust bioactivity profiles. We screened the NIH Chemical Genomics Center (NCGC) Pharmaceutical Collection (NPC) and Mechanism Interrogation Plate (MIPE) small molecule collections of approved and investigational compounds against these cell lines; and measured metabolically active cells after 48 hours of compound treatment as a proxy for cell viability.
Assay Submitter: Nathalia J. Martinez, National Center for Advancing Translational Sciences, National Institutes of Health, Rockville, MD, USA; email: natalia.martinez@nih.gov.
[1] Shen, M et al. Quantitative high-throughput phenotypic screening of pediatric cancer cell lines identifies multiple opportunities for drug repurposing. Oncotarget 2017 Dec 19;9(4):4758-4772. PMID 29435139.
The cells were obtained from University of North Carolina (UNC), Pediatric Preclinical Testing Program (PPT), and Coriell Institute (CI).
qHTS cell viability assay:
Cells were assayed in growth media at a density of 500-1,000 cells/well. Five microliters of cells were dispensed into 1,536-well, white, solid-bottom, TC-treated plates (Greiner Bio One) using a multidrop dispenser and incubated at 37 degrees C, 5% CO2, under a humidified atmosphere for 5 hours. Twenty-three nanoliters of compounds and controls (neutral control DMSO or positive control bortezomib at final concentration of 2.3 uM) were subsequently transferred by Kalypsys pintool. For primary screens, the MIPE collection was tested at 11-point dilutions (final concentrations range from 0.78 nM to 46 µM) and the NPC collection at 8-point dilutions (final concentrations range from 0.59 nM to 46 µM). Compounds tested in follow-up screens were assayed at 11-point dilutions. Cells were incubated for 48 hours, followed by addition of 3 uL of CellTiter-Glo (Promega). After a 15min incubation at room temperature, samples were analyzed for luminescence intensity using a ViewLux High-throughput CCD imager equipped with clear filters.
Potency means the concentration at half of the fitted maximal effect.

Compound	activity change, negative = cytotoxicity	Potency
COc1ccc(C(=O)c2ccccc2)c(O)c1	2.3%	
CCCCCCCCCCC[C@@H](C[C@@H]1OC(=O)[C@H]1CCCCCC)OC(=O)[C@H](CC(C)C)NC=O	13.9%	
CN(C)C(=O)Nc1ccc(Cl)c(Cl)c1	-12.4%	
C=C[C@@]1(C)CC(=O)[C@]2(O)[C@@]3(C)[C@@H](O)CCC(C)(C)[C@@H]3[C@H](O)[C@H](OC(C)=O)[C@@]2(C)O1	5.23%	
CCN1/C(=C/C=C/c2sc3ccccc3[n+]2CC)Sc2ccccc21		0.456 µM (active)
Nc1nc(Cl)nc2c1ncn2[C@@H]1O[C@H](CO)[C@@H](O)[C@@H]1F		1.04 µM (active)
O=C(CCCN1CC=C(n2c(=O)[nH]c3ccccc32)CC1)c1ccc(F)cc1	-9.63%	
O=[N+]([O-])c1ccc(/C=N\O)o1	-0.888%	
NC(N)=NN=C(/C=C/c1ccc([N+](=O)[O-])o1)/C=C/c1ccc([N+](=O)[O-])o1		2.61 µM (active)
C[C@@]12C(=O)OC(=O)[C@]1(C)C1CCC2O1		7.37 µM (active)
C[C@H]1O[C@@H](O[C@H]2CC[C@@]3(C)[C@H](CC[C@@H]4[C@@H]3C[C@@H](O)[C@]3(C)[C@@H](C5=CC(=O)OC5)CC[C@]43O)C2)C[C@H](O)[C@@H]1O[C@H]1C[C@H](O)[C@H](O[C@H]2C[C@H](O)[C@H](O[C@@H]3O[C@H](CO)[C@@H](O)[C@H](O)[C@H]3O)[C@@H](C)O2)[C@@H](C)O1		0.737 µM (active)
